The results in this text go back to publication PMC5540273 (PLoS ONE, 2017).

Common to all, as to details: concentration: 1 μM,replicates: in singlicate; n = 1
Assay [1] relates to T1, IKK-alpha.
T1 construct: gene CHUK

In assay [2] the test system is T2, IKK-beta.
T2 construct: gene IKBKB

Assay [3] has as its system T3, IKK-epsilon.
T3 construct: gene IKBKE

For assay [4], the system named is INSRR.
Assay [5] relates to INSR.
Assay [6] has as its system IRAK1.
Assay [7] concerns IRAK3.
Assay [8] concerns IRAK4.
In assay [9] the test system is ITK.
Assay [10] deals with JAK1(JH1domain-catalytic).
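Also: KINOMEscan kinase panel screen.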

Consider `C=CC(=O)Nc1cc2c(Nc3ccc(F)c(Cl)c3)ncnc2cc1OCCCN1CCOCC1` [GW781483], for which the “%Inh” value in assay [1] is recorded as 0%; in assay [2], 0%; in [3] it was 0%; in assay [4], 0%; in [5], 0%; in [6], 74%. Moreover, the “%Inh” value turned out to be 2% in assay [7], 28% in assay [8], 35% in [9] and 0% in assay [10].

Take `CN(C)CC(O)COc1ccc(Nc2nccc(-c3cnn4nc(N5CCOCC5)ccc34)n2)cc1` (stereo not drawn) [GW767488]: the “%Inh” value stood at 96% in [1]; 93.8% in [2]; 58% in assay [3]; 0% in [4]; 13% in assay [5]; 99.9% in assay [6]. Moreover, the “%Inh” value in assay [7] was 82%; in assay [8], 37%; in [9], 36%; in assay [10], 0%.

As for `Cc1n[nH]c2ccc(-c3cc(OC[C@@H](N)Cc4ccccc4)cnc3-c3ccoc3)cc12.O=C(O)C(F)(F)F.O=C(O)C(F)(F)F` [GSK507358], the “%Inh” value in assay [1] was 0%; in assay [2], 0%; in assay [3] it was 22%; in [4], 0%; in [5], 0%; in [6], 20%. In addition, the “%Inh” value was found to be 0% in [7], 4% in assay [8], 9% in [9] and 0% in [10].

Take `Nc1nc(Nc2ccccc2)cc(-c2ccc3c(N)n[nH]c3c2)n1` [GSK2225749]: the “%Inh” value in [1] was 27%; in assay [2], 18%; in assay [3] it was 17%; in assay [4], 6%; in assay [5] it was 0%; in [6], 0%. The “%Inh” value in assay [7] turned out to be 0%; in assay [8], 4%; in [9], 0%; in assay [10], 0%.

For `Cc1cc(C(=O)Nc2ccc(Oc3ccc4nc(NC(=O)C5CC5)cn4n3)cc2)nn1-c1ccccc1`, the “%Inh” value in assay [1], in assay [2], in assay [3], in assay [4], in assay [5] and in assay [6] was 0% in each case. Also, the “%Inh” value in [7] is 21%; in [8], 0%; in assay [9] it was 0%; in [10], 0%.

Take `CCN(CC)CCOc1ccc(Nc2ncc3cc(-c4c(Cl)cccc4Cl)c(=O)n(C)c3n2)cc1` [SB-601273]: the “%Inh” value in assay [1] turned out to be 0%; in assay [2], 0%; in assay [3] it was 79%; in assay [4] it was 47%; in assay [5], 63%; in [6] it was 94.3%. In addition, the “%Inh” value is reported as 0% in assay [7], 0% in assay [8], 6% in [9] and 92% in assay [10].

`CCN(CC)CCCCNc1ncc2cc(-c3c(Cl)cccc3Cl)c(NC(=O)NC(C)(C)C)nc2n1`: the “%Inh” value in assay [1] is 30%; in assay [2], 5%; in assay [3], 0%; in assay [4], 0%; in [5] it was 0%; in assay [6], 16%. For the same molecule, the “%Inh” value in assay [7], in [8], in [9] and in assay [10] was 0% in each case.

On to `Cl.Cl.Nc1nc(-c2ccc3c(N)n[nH]c3c2)cc(N2CCCC(NC(=O)c3ccccc3)C2)n1` (stereo not drawn) [GSK2286775], for which the “%Inh” value came out at 11% in assay [1]; 24% in assay [2]; 80% in assay [3]; 0% in assay [4]; 27% in assay [5]; 15% in [6]. In addition, the “%Inh” value in [7] amounted to 0%; in assay [8], 20%; in [9], 9%; in [10] it was 10%.

With `CCn1c(-c2nonc2N)nc2c(C#CC(C)(C)O)nc(OCCN)cc21.Cl.Cl` [GSK902056], the “%Inh” value in assay [1] is given as 23%; in assay [2], 19%; in [3] it was 0%; in [4], 9%; in [5], 0%; in [6], 28%. Moreover, the “%Inh” value amounted to 4% in assay [7], 18% in assay [8], 17% in [9] and 13% in assay [10].

For `Cc1cc2cn[nH]c2cc1-c1cccc2c(N)c(C(N)=O)nnc12`, the “%Inh” value is on record as 22% in assay [1]; 43% in [2]; 0% in assay [3]; 11% in assay [4]; 0% in assay [5]; 27% in assay [6]. In addition, the results for the “%Inh” value in assay [7], in [8] and in assay [10] were 1%, 34% and 4%, respectively.

For the molecule `Cl.Cl.NC[C@H](Cc1ccc(C(F)(F)F)cc1)NC(=O)c1cc(Br)c(-c2ccnc3[nH]ccc23)s1` [GSK1487252], the “%Inh” value is listed as 30% in [1]; 43% in assay [2]; 11% in assay [3]; 0% in [4]; 0% in [5]; 40% in [6]. The “%Inh” value in [7] is reported as 0%; in assay [8] it was 18%; in [9] it was 16%; in assay [10], 9%.

On to `CC(C)Nc1cc(-c2ccc3c(N)n[nH]c3c2)nc(N)n1` [GSK2221681], for which the “%Inh” value in assay [1] was 19%; in assay [2], 19%; in assay [3], 32%; in [4], 2%; in assay [5], 2%; in [6], 0%. Moreover, the “%Inh” value in assay [7] was 0%; in assay [8] it was 0%; in [9], 13%; in [10], 0%.

For the molecule `CNC(=O)c1ccccc1Sc1ccc2c(/C=C/c3ccccn3)n[nH]c2c1`, the “%Inh” value in assay [2] stood at 16%; in assay [3], 5%; in [4], 57%; in [5], 6%; in assay [6] it was 0%; in assay [7] it was 16%. For the same molecule, the “%Inh” value in [8], in [9] and in [10] was 0% in each case.

As to `Cc1ccc2c(-c3ccncc3)c(-c3ccc(F)cc3)nn2c1.Cl` [GW461484], the “%Inh” value in assay [1] is reported as 9%; in assay [2], 0%; in [3], 34%; in [4], 0%; in assay [5] it was 6%; in assay [6], 0%. Besides, the “%Inh” value in assay [7] came to 0%; in assay [8], 0%; in [9], 0%; in [10], 11%.
